# Screens: PubChem, several laboratories
# This is a sample that favours compounds with a hit; in the whole collection about 3.1% have one here.
# PP1 counter = PP1-alpha phosphatase inhibitors, primary screen, counter-screen for PP5 inhibitor project, biochemical, fluorescence, OMFP substrate, single point; inhibition, % at 6.7 µM; 0.9% of 320,000 active; Serine/threonine-protein phosphatase PP1-alpha catalytic subunit (Homo sapiens), P62136; purified PP1alpha;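 active = inhibition above the mean inhibition of all tested compounds plus 3 SD, computed separately for each screening campaign, cut at about 15% in these data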
# SKKanGAS inh = S. pyogenes SKKanGAS growth inhibitors in kanamycin, primary screen, streptokinase expression inhibitor project, SKKanGAS strain, BacTiter-Glo luminescence; 6 h; inhibition, % at 7.5 µM; 1.3% of 300,000 active;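 active = mean replicate score, as percent of positive control median, at least 50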;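 also: strain carries kanamycin resistance gene driven by streptokinase promoter and grows in 40 µg/ml kanamycin; loss of luminescence reflects streptokinase promoter inhibition or plain growth inhibition; 0% = median of DMSO wells and 100% = positive control at its reference dose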
# CSC inhib = cancer stem cell viability inhibitors, primary screen, luminescence | cancer stem cell-like cells viability | 1.1% of 300,000 active | inhibition, % at 7.5 µM | AID 2717, 2010; in the data active = inhibition above about 75%; tested in HMLE shEcad cells
# Beta apoptosis = inhibitors of cytokine-induced beta cell apoptosis, primary screen, luminescence; INS-1E cytokine-induced death, ATP luminescence, 48 h; percent of positive-control rescue, neutral wells zero; protection from apoptosis, % (test concentration not listed); 0.8% of 300,000 active; AID 435005, 2010;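 active = Every replicate reaches about 75%, or at least half do and their mean reaches it too, limit read from the data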;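 also: 0% = cytokine-treated negative control wells and 100% = positive control rescue; higher means more ATP so stronger rescue from cytokine killing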
# PP5 inh = PP5 phosphatase inhibitors, primary screen, biochemical, fluorescence; Serine/threonine-protein phosphatase 5 (Homo sapiens), P53041; 0.18% of 320,000 active; inhibition, % at 6.7 µM; purified PP5c, OMFP substrate fluorescence;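 active = inhibition above the campaign's mean inhibition across all tested compounds plus 3 SD, cut at about 9.5% in these data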;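 also: 0% = DMSO only and 100% = 100 µM cantharidin control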
# Target sequence (P53041 whole entry, looked up): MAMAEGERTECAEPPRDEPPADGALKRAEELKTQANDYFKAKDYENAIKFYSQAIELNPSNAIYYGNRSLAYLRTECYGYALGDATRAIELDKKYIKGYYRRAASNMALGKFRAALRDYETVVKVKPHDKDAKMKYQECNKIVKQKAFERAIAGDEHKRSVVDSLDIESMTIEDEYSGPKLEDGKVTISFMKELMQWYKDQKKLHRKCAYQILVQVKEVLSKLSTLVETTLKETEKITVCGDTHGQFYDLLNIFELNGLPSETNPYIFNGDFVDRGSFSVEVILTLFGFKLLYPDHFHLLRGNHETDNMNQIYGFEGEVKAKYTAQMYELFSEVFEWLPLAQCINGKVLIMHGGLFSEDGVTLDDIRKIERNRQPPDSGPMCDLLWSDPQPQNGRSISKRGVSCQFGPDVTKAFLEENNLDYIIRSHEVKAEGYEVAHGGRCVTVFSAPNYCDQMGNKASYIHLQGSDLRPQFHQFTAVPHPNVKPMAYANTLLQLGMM
# Numbers without * were called inactive; ? = inconclusive; nt = not tested or not shown.
SMILES,PP1 counter,SKKanGAS inh,CSC inhib,Beta apoptosis,PP5 inh
NC(=O)CC(NC(=O)c1ccc(Br)cc1)c1ccc(N2CCN(c3ccccc3)CC2)c([N+](=O)[O-])c1 (stereo not given),15.2*,21.6,-19.2,nt,2.2
Cc1cccc(C(=O)Oc2ccccc2/C=N/NC(=O)c2ccc(NC(=O)C(C)(C)C)cc2)c1,1.2,13.9,26.4,19.1,1.4
COc1ccccc1NC(NC(=O)c1cccnc1)C(Cl)(Cl)Cl (stereo not given),0.1,-5.9,-15.7,-0.7,-0.9
CC(=O)OC1COC(OC2C(O)C(C)OC(OC3C(OC4CCC5(C)C(CCC6(C)C5CC=C5C7CC(C)(C)CCC7(C(=O)O)CCC56C)C4(C)CO)OCC(O)C3O)C2O)C(O)C1OC(C)=O (stereo not given),-8.0,nt,-2.5,107.5*,2.9
COc1ccc(-c2c([C@H]3[C@H]4C=CC[C@@H](C)[C@@H]4C(=O)N3Cc3ccccc3)ccc3ccccc23)cc1,11.2,27.8,46.0,106.8*,3.2
Fc1ccc2cnc(-c3ccccc3)c(-c3cccc(C(F)(F)F)c3)c2c1,-1.2,nt,24.9,-5.2,2.1
CCc1cc2cc(C)cc(C)c2nc1SCC(=O)N1CCN(C(=O)c2ccco2)CC1,5.2,nt,116.3*,0.8,0.2
CC(C)c1ccccc1NC(=O)COC(=O)c1cc(=O)[nH]c(=O)[nH]1,-3.8,-9.2,-9.0,0.9,-0.7
COc1ccc(C(=O)NNc2ccccc2)cc1,-1.4,-1.8,130.7*,1.7,0.4
CCN(CC)S(=O)(=O)c1cc(C)ccc1NC(=S)Nc1cccnc1,-5.5,-1.0,23.4,81.8*,-2.4
Cc1ccccc1C(=O)N1CCN(c2ccc(NC(=O)c3cccnc3)cc2)CC1,-2.9,-8.5,-3.0,74.8*,1.8
O=C1C2C(c3ccccc3)CC=CC2[C@H](c2ccc3ccccc3c2)N1Cc1ccccc1 (stereo not given in full),6.5,23.6,55.6,10.1,1.0
Cc1noc(C)c1NC(=O)Nc1cccc2c1O[C@@H](CN(C)Cc1ccc3c(c1)OCO3)[C@@H](C)CN([C@H](C)CO)C2=O,nt,nt,11.5,-4.8,nt
COc1cccc(-c2nn(C)c3sc(C(=O)Nc4ccc5c(c4)OCCO5)cc23)c1,-2.5,59.5*,40.5,25.4,1.1
CCOC(=O)C1=C(Cc2ccc(C)cc2)C(=O)c2ccccc2C1=O,1.0,64.3*,20.1,0.2,3.9
COc1cc(NC(=O)c2cnc(N)o2)cc(C(=O)Nc2cccc(C(F)(F)F)c2)c1,3.7,1.6,-4.2,2.1,5.2
CCN(CC)c1ccc(C=NCCNS(=O)(=O)c2ccc(C)cc2)cc1,0.9,0.5,0.2,-2.2,3.3
Cc1cc(SCc2ccc(Br)cc2)nc(=O)[nH]1,0.8,-2.6,3.1,-1.6,-1.3
OC1(C#Cc2c(-c3ccsc3)oc3ccc(N4CCOCC4)cc23)CCCCC1,3.4,50.2*,4.4,nt,8.0
Oc1ccc(Cl)cc1C1=NNC(c2cccs2)C1 (stereo not given),-0.8,60.7*,27.8,5.8,1.9
CSc1ccc(C(=O)C2CCCN(C(=O)CN3CCOC3=O)C2)cc1 (stereo not given),nt,2.0,-7.5,-1.1,nt
Cc1ccc(Sc2c([N+](=O)[O-])c(=O)n(C)c3ccccc23)cc1,-1.1,4.7,118.3*,-3.5,0.8
COc1ccc(NC(=O)Oc2ccccc2)cc1Cl,1.8,3.4,-16.8,-0.2,3.8
COc1ccccc1C(=O)NCCNc1nc2cc(C)cc(C)c2cc1C#N,-7.4,4.4,13.1,0.6,-3.0
Cc1ccc(C)c(-c2nnc(NC(=O)Cc3ccc(F)cc3)o2)c1,-3.5,16.8,41.5,-2.2,1.2
SMILES,PP1 counter,SKKanGAS inh,CSC inhib,Beta apoptosis,PP5 inh
COCCn1c(SCC(=O)/C=C2\N(C)c3ccccc3C2(C)C)nnc1-c1ccncc1,-3.0,-5.0,6.7,79.9*,-0.5
CC(=O)Nc1ccc(NC2=CC(=O)c3ccccc3C2=O)cc1,2.1,1.8,17.2,18.0,2.7
O=C(NNC(=O)c1cc(Cl)ccc1O)c1ccc(NS(=O)(=O)c2cccs2)cc1,-2.6,46.8,95.3*,nt,-2.4
CCN(c1ccccc1)S(=O)(=O)c1ccc(N2CCN(c3ccccc3O)CC2)nc1,8.1,nt,5.1,15.0,0.9
O=C(C1=C(O)C(=O)N(c2nccs2)C1c1ccccc1)c1cc2ccccc2o1 (stereo not given),8.8,19.3,-9.6,-4.5,-0.7
COCC(C)n1c(SCc2ccc(OC)c(F)c2)nc2ccccc2c1=O (stereo not given),nt,20.4,nt,nt,nt
COc1cccc(/C=C/C(=C2/C(=O)N(c3ccccc3)N=C2C)c2ccc(Br)cc2)c1OC,-1.7,?,75.5*,nt,-1.0
CS(=O)(=O)c1ccc2nc(NC(=O)c3ccc(NS(=O)(=O)c4cccc([N+](=O)[O-])c4)cc3)sc2c1,5.7,61.8*,17.9,-1.6,-0.2
CN(C)S(=O)(=O)c1ccc(C(=O)Nc2nnc(-c3ccc4c(c3)CCCC4)o2)cc1,11.8,94.3*,23.4,15.4,-0.2
CCCCCCSc1cccc(-c2nc3ccc(C)cn3c2NC2CCCCC2)c1,1.7,34.2,59.8,1.2,2.1
Cc1ccc2nc(NC(=O)c3ccc(NS(=O)(=O)c4cccs4)cc3)sc2c1,3.9,61.6*,104.1*,-4.9,2.6
CN(Cc1ccco1)S(=O)(=O)c1nnc(NC(=O)c2ccc(F)cc2)s1,-0.1,12.5,25.7,22.5,1.1
Cc1ccc(C(=O)Nc2ccc(N3CCN(C(=O)c4ccco4)CC3)cc2)cc1,1.2,3.2,13.0,6.4,2.2
COc1ccc(N/N=C(\C#N)C(N)=O)cc1,-6.3,-3.2,-1.6,-3.8,2.6
COc1ccc(C2=NN(C(=O)COC(=O)c3ccc(NC(=O)CC#N)cc3)C(c3ccco3)C2)cc1 (stereo not given),16.0*,nt,66.9,-2.3,2.3
O=c1c2ccccc2c(-c2ccccc2)nn1Cc1c(Cl)cccc1Cl,-4.5,74.6*,36.5,-0.1,2.7
COC(=O)Nc1ccc(S(=O)(=O)N2CCCc3ccccc32)cc1,-2.4,7.7,80.1*,27.3,3.4
Cc1nc(Nc2nc(CSc3ccc(Cl)cc3)cc(=O)[nH]2)nc2ccccc12,2.0,12.3,-35.4,15.9,-0.7
O=C(OCn1nnc2ccccc2c1=O)c1cc(-c2ccccc2)nc2ccccc12,2.7,-5.4,2.0,-4.1,0.1
Cn1c(=O)c(C(=O)NNC(=O)c2cccc(Cl)c2)c(O)c2ccccc21,4.5,61.7*,31.0,65.5,1.9
Nc1ccccc1C(=O)N/N=C1\C2CN3CCN(C2)CC1(c1ccccc1)C3,-9.2,1.0,16.0,-7.8,-9.6
c1ccc(C(c2c[nH]c3ccccc23)c2c[nH]c3ccccc23)nc1,5.1,76.4*,-8.2,4.1,3.5
O=C(Nc1ccc(S(=O)(=O)Nc2nccs2)cc1)c1ccc(S(=O)(=O)N2CCOCC2)cc1,-2.0,0.2,3.5,-4.3,2.4
Cc1ccc(S(=O)(=O)N2[C@@H](c3ccc(F)cc3)C(C(=O)O)=CC[C@H]2c2ccc(Cl)cc2)cc1,11.2,nt,3.4,9.2,-2.1
